Several values for one entry are separate records, joined by “and”; a condition that tells them apart may be missing. Identical values can stand only once. Compounds without any hit were thinned out: in the full panel of roughly 83,000, 20% have a hit.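 Growth was measured after 48 h exposure to one concentration of compound in 96-well plates. Values under 10 count as active.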 Activity calls are given as the source filed them.
Assays:
Test in all cases: NCI-60 one-dose screen, 48 h (100 = growth as untreated, 0 = no growth, -100 = all killed)
Conditions in all cases: 10 µM unless noted
[1] = system: SR leukemia
[2] = system: RPMI-8226 leukemia
[3] = system: OVCAR-8 ovarian
[4] = system: OVCAR-5 ovarian
[5] = system: OVCAR-4 ovarian
[6] = system: SK-OV-3 ovarian
[7] = system: IGROV1 ovarian
[8] = system: OVCAR-3 ovarian
[9] = system: HS 578T breast
[10] = system: NCI/ADR-RES ovarian
[11] = system: T-47D breast
[12] = system: BT-549 breast
[13] = system: MDA-MB-435 melanoma
[14] = system: SW-620 colon
[15] = system: MCF7 breast
[16] = system: HCT-116 colon
[17] = system: HCC-2998 colon
[18] = system: KM12 colon

Measured: growth

CCN(CCNS(C)(=O)=O)c1ccc(N)c(C)c1
1.47% (active) and 56.8% (inactive): [11]
-52.9% (active) and 43.1% (inactive): [16]
21.6% (inactive) and -27.2% (active): [14]
inactive: [1] 94.9% | [2] 59.9% and 110% | [3] 78.1% and 97.5% | [4] 115% and 109% | [5] 69.6% and 102% | [6] 98.6% and 96% | [7] 70.3% and 68.9% | [8] 25.5% and 77.8% | [9] 115% and 103% | [10] 90.2% and 96.9% | [12] 73.8% and 102% | [13] 28.9% and 76.5% | [15] 20.6% and 72.8% | [17] 103% and 102% | [18] 103%

Nc1ncnc2c1ncn2C1OC(COP(=O)(O)O)C(O)C1O (centres undefined)
inactive: [1] 111% | [2] 106% | [3] 111% | [4] 108% | [5] 126% | [6] 114% | [8] 124% | [10] 109% | [11] 123% | [12] 113% | [15] 101% | [16] 108% | [17] 104% | [18] 111%

COc1ccc(C(=O)CC(c2ccccc2)C(C#N)c2ccccc2)cc1 (centres undefined)
inactive: [1] 73.8% | [2] 72.6% | [3] 86% | [4] 110% | [5] 88.8% | [6] 102% | [7] 102% | [8] 82.4% | [9] 86.4% | [10] 84.2% | [14] 91.1% | [15] 93.4% | [16] 91.2% | [17] 99.1% | [18] 79.9%

N#CC(C#N)N=Nc1cc(Cl)ccc1Cl
inactive: [1] 106% | [2] 95.2% | [3] 90% | [4] 97.4% | [5] 98.9% | [6] 99.2% | [8] 106% | [9] 116% | [10] 112% | [11] 96.7% | [12] 101% | [14] 104% | [15] 93.7% | [16] 97.2% | [17] 104% | [18] 103%

Cc1ccc(=O)[nH]n1
inactive: [1] 98.9% and 93% | [2] 108% | [3] 100% and 102% | [4] 115% and 98.4% | [5] 112% and 122% | [6] 111% and 112% | [7] 106% | [8] 106% and 107% | [9] 105% and 93.7% | [10] 103% | [11] 109% and 95.4% | [12] 112% and 113% | [14] 102% and 103% | [15] 101% and 96.2% | [16] 107% | [17] 98.2% and 107% | [18] 103% and 101%

CCCCOc1ccc(Nc2cc(Cl)ccc2C(=O)O)cn1
inactive: [1] 96.1% | [2] 57.8% and 93.2% | [3] 111% and 94.6% | [4] 110% and 101% | [5] 92.4% | [6] 108% | [7] 42.5% and 104% | [8] 111% and 106% | [9] 95.3% and 99.2% | [10] 90.4% and 97.4% | [11] 92.6% and 92.3% | [12] 101% and 100% | [14] 103% and 101% | [15] 99.5% and 107% | [16] 93.7% and 92.4% | [17] 95.4% | [18] 118% and 103%

CCCCCCCCCCNC(=O)CI
active: [1] -40.9% | [3] 0.969% | [5] -44.1% | [6] 5.75% | [7] -67.4% | [8] -70.3% | [10] 2.88% | [11] -21.1% | [12] -87% | [13] 9.57% | [14] -33.9% | [16] -28.3%
inactive: [4] 95.8% | [9] 91.3% | [15] 10.7% | [17] 98.4% | [18] 55.3%
